{"source": "PubChem BioAssay (EPA / NIEHS)", "note": "The source made the active and inactive calls. The calls were made as follows: active = hit-call score of the fitted dose curve at least 0.9, where 1 is the maximum; inactive = score below 0.9."}
{"read-out": "Keratin 19 (KRT19), KRT19 (gene 3880)", "assay": "LTEA_HepaRG_KRT19: Life Technologies and Expression Analysis (LTEA) Assay for Keratin 19 (KRT19) using HepaRG (AID 2283512)", "conditions": "mRNA level, 48 h; actives raise or lower the signal", "experimental": "LTEA_HepaRG is a cell based, multiplexed-readout assay that uses HepaRG, a human liver cell line, with measurements taken at 48 hours after chemical dosing on a 96-well plate.LTEA_HepaRG_KRT19 is one of 102 assay component(s) measured in the LTEA HepaRG cell culture assay. It is a marker of Cell proliferation, survival, death.Data from the assay component LTEA_HepaRG_KRT19 was analyzed into 1 endpoint. This assay endpoint, LTEA_HepaRG_KRT19, was analyzed with bidirectional fitting relative to DMSO as the negative control and baseline of activity. Using a type of inducible reporter, measures of mRNA induction for gain or loss-of-signal activity can be used to understand regulation of transcription factor activity. To generalize the intended target to other relatable targets, this assay endpoint is annotated to the filaments intended target family, where the subfamily is keratin.\nA total of 1060 chemcials from the ToxCast library were tested in eight-point concentration-response experiments. Cell culture and cytotoxicity assays were conducted at Thermo Fisher Scientific's Custom Services facility (Madison, WI). A single lot of human HepaRG cells (Thermo Fisher Scientific, Frederick, MD) was used for the cell culture experiments. 96-well format collagen type I coated plates of human HepaRG cells were prepared using established methods. Briefly, cryopreserved HepaRG cells were thawed, plated at a density of approximately 100,000 cells/well in HepaRG Thaw, Plate, and General Purpose media (HPRG770, Thermo Fisher Scientific), and incubated for 48 hours. 0.5% DMSO was selected as vehicle control to balance the requisite need of DMSO in HepaRG cultures to maintain differentiation (for example, baseline metabolism, proportions of hepatocytes vs. cholangiocytes), while enabling further hepatic receptor pathway activation (for example, PXR and CAR) in response to chemical exposure. 48 hours after plating, the culture medium was replaced with HepaRG Serum-Free Incudtion Media. Cells were exposed to each test chemical in duplicate and maintained in CO2 incubators for another 48 hours. Chemical plates were thawed to room temperature and 200x concentrations of treatment groups were prepared. 8-point conentration-reponse curves were made with the highest exposure at 100 uM, followed by half-log dilutions, all in 0.5% DMSO. Each test plate contained variouse controls, induction positive controls (1mM phenobarbital), cytotoxicity positive controls ([…] aflatoxin B1), vehicle controls (0.5% DMSO), and total lysis controls (0.5% DMSO). Cell morphology images were taken using an Essen IncuCyte FLR automated microscope, with six 96-well plates imaged in about 24 minutes. Images were captured and exported and JPEG files. Spent culture media was transfered to black-well plates for the LDH assay, and remaining media was sorted at -80 C for later use. Cells were treated with RLT buffer and frozen until shipped for gene expression analysis. Total RNA was isolated from the cell suspension in 75 uL of Buffer RLT (Qiagen, Germantown, MD 20874) by Quintiles/Expression Analysis (Durham, NC) using a custom isolation procedure. Total RNA from each plate well was transferred to a preamplification plate. Fluidigm's 96.96 Dynamic ArrayTM (Fluidigm, Amsterdam, the Netherlands) technology was used for gene expression analyses by quantitative reverse transcription polymerase chain reaction (qRT-PCR, performed by Quintiles/Expression Analysis, Durham, NC)89. Standard TaqManTM Assays (Applied Biosystems/ThermoFisher Scientific, Foster City, CA) were used to assess the expression of 93 genes selected based on their selectivity and sensitivity to important hepatic receptors known to be modulated by environmental chemicals; importance in human hepatocyte functionality; and hepatotoxicity. […]"}
{"smiles": "Nc1cc2c3c(c1)C(c1ccccc1)=N[C@@H](NC(=O)c1cccnc1)C(=O)N3CC2", "outcome": "inactive"}
{"smiles": "CC(C)(C)OOC(C)(C)C", "outcome": "inactive"}
{"smiles": "O=C(O)C(Cl)Cl", "outcome": "inactive"}
{"smiles": "[N-]=[N+]=[N-]", "AC50": "64.8 µM (active)"}
{"smiles": "ClC(Cl)(Cl)c1ccccc1", "outcome": "inactive"}
{"smiles": "CCCCCCCc1ccc(O)cc1", "outcome": "inactive"}
{"smiles": "Cc1ccc(O)cc1C", "outcome": "inactive"}
{"smiles": "CC(Cl)(Cl)C(=O)O", "outcome": "inactive"}
{"smiles": "CCC(C)(C)c1ccc(O)cc1", "outcome": "inactive"}
{"smiles": "c1cc2c3c(cccc3c1)CC2", "outcome": "inactive"}
{"smiles": "ClC1=C(Cl)C2(Cl)C3C(Cl)C(Cl)CC3C1(Cl)C2(Cl)Cl", "note": "(stereo not given)", "outcome": "inactive"}
{"smiles": "O=[N+]([O-])c1ccc(Cl)c(Cl)c1", "outcome": "inactive"}
{"smiles": "CCOC(=O)c1ccccc1C(=O)OCC", "outcome": "inactive"}
{"smiles": "CC(C)(C)c1ccc(O)cc1", "outcome": "inactive"}
{"smiles": "CCCCc1ccccc1", "outcome": "inactive"}
{"smiles": "CCOP(=S)(OCC)SCSCC", "outcome": "inactive"}
{"smiles": "CCN(CC)c1ccccc1", "outcome": "inactive"}
{"smiles": "c1ccc(OP(Oc2ccccc2)Oc2ccccc2)cc1", "outcome": "inactive"}
{"smiles": "Nc1ccc(Cl)cc1", "outcome": "inactive"}
{"smiles": "CCCCN(CCCC)N=O", "outcome": "inactive"}
{"smiles": "Nc1ccc2ccccc2c1", "AC50": "5.98 µM (active)"}
{"smiles": "CCCCN(CCCC)SN(C)C(=O)Oc1cccc2c1OC(C)(C)C2", "outcome": "inactive"}
{"smiles": "ClC(Cl)c1ccccc1", "outcome": "inactive"}
{"smiles": "Cc1ccc(N)cc1N", "outcome": "inactive"}
{"smiles": "O=C(O)C1C(C(=O)O)C2(Cl)C(Cl)=C(Cl)C1(Cl)C2(Cl)Cl", "note": "(stereo not given)", "outcome": "inactive"}
{"smiles": "OCC1CO1", "note": "(stereo not given)", "outcome": "inactive"}
{"smiles": "O=P1(N(CCCl)CCCl)NCCCO1", "note": "(stereo not given)", "outcome": "inactive"}
{"smiles": "c1nc[nH]n1", "outcome": "inactive"}
{"smiles": "CSC(C)(C)C=NO", "outcome": "inactive"}
{"smiles": "CCNc1nc(Cl)nc(NC(C)(C)C)n1", "AC50": "10.7 µM (active)"}
{"smiles": "CCC1(c2ccccc2)C(=O)N=C(O)NC1=O", "note": "(stereo not given)", "outcome": "inactive"}
{"smiles": "CC(Cc1ccc(OCC(=O)O)cc1)NCC(O)c1csc(C(F)(F)F)n1", "note": "(stereo not given)", "AC50": "0.138 µM (active)"}
{"smiles": "CCCN(CCC)c1c([N+](=O)[O-])cc(C(C)C)cc1[N+](=O)[O-]", "outcome": "inactive"}
{"smiles": "c1ccc2c(c1)Nc1ccccc1S2", "AC50": "41.5 µM (active)"}
{"smiles": "O=[N+]([O-])c1ccccc1", "outcome": "inactive"}
{"smiles": "Cc1ccc([N+](=O)[O-])cc1C", "outcome": "inactive"}
{"smiles": "CCOP(=S)(Oc1ccc([N+](=O)[O-])cc1)c1ccccc1", "note": "(stereo not given)", "AC50": "15.9 µM (active)"}
{"smiles": "O=P(Oc1ccccc1)(Oc1ccccc1)Oc1ccccc1", "AC50": "0.981 µM (active)"}
{"smiles": "COCCOCCO", "outcome": "inactive"}
{"smiles": "CN(C)C(=O)Cl", "outcome": "inactive"}
